Screens as filed in PubChem BioAssay.
KB-3-1 cytotox: kills parental KB-3-1 adenocarcinoma cells. KB-3-1 viability, CellTiter-Glo ATP luminescence, 72 h. Potency, µM (titrated, usually from 46.1 µM), actives largely listed as cytotoxic. 400,000 tested, 1.4% active. AID 1347075; also: potency is read from the fitted curve at half-maximal effect; % is scaled to controls: 0 for no effect and ±100 for the full control effect; nearly all actives have a fitted effect of over 60% in size
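Screening of KB-3-1 cells (DMEM, 10% FBS, phenol-red free) ran from lowest to highest compound concentration; after 72 h at 37 °C viability was read luminescently and curves fitted.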
KB-V1 MDR tox: KB-V1 MDR subline cytotoxicity; 400,000 tested, 3.4% active; Potency, µM (titrated, usually from 46.1 µM), actives largely listed as cytotoxic; KB-V1 MDR cells viability, CellTiter-Glo, 72 h; AID 1347076; also: potency is read from the fitted curve at half-maximal effect; % is scaled to controls: 0 for no effect and ±100 for the full control effect; nearly all actives have a fitted effect of over 60% in size
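Cytotoxicity toward P-gp-expressing KB-V1 cells was determined as loss of CellTiter-Glo luminescence after 72 h at 37 degrees C. Compounds were tested in quantitative HTS format across a concentration range, with curves fitted to normalized data.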
SW480 rerep: inducers of DNA re-replication in SW480 colon cancer cells. SW480 DNA re-replication, Hoechst DNA content imaging, 48 h. 340,000 tested, 1.8% active. AID 624297. Potency, µM (series often up to 46.1 µM), for inactives: top-dose re-replication activation, usual class: activators; also: potency is read from the fitted curve at half-maximal effect; % of control where 0% means no effect; nearly all actives have a fitted effect of over 55% in size
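Image-based DNA-content assay: after two days of treatment, nuclei were labelled with the DNA dye Hoechst and imaged, and hits were compounds raising the count of nuclei showing high fluorescence intensity.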
MCF10A rerep: induces DNA re-replication in MCF 10a normal breast cells; Potency, µM (series often up to 46.1 µM), without a hit: at the highest dose activity, positive = re-replication, usual class: activators; AID 624296; 350,000 tested, 2.9% active; MCF 10A DNA re-replication, Hoechst nuclear intensity, 48 h; also: potency is read from the fitted curve at half-maximal effect; % of control where 0% means no effect; nearly all actives have a fitted effect of over 50% in size
IL1B secr inh: inhibitors of inflammasome signaling (IL-1 beta secretion); 360,000 tested, 4.7% active; activity change, % at 57.5 µM; THP-1 LPS/ATP IL-1B secretion, AlphaLISA, 16 h; active compounds read low; in the data active = activity change below about -50%; inconclusive = mostly about -30% to -49%; also: % is scaled to controls: 0 for no effect and ±100 for the full control effect
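Secreted IL-1B measured by AlphaLISA bead assay after 16 h compound exposure of THP-1 cells; compounds (final up to 57.5 uM) added 1 h before LPS (250 ng/mL) and ATP (1.25 mM) stimulation; lower signal means less secretion.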
Active calls of the source: *; i = inactive; ? = inconclusive; . = no result shown; [ ] = remark or other dose. Shown are actives, neighbours in structure and some others; about 9.9% of the full set was active somewhere. Unless noted, calls follow the shape of the dose curve; as a rule, active = well fitted curve in the direction sought with a large enough effect; inconclusive = small, poorly fitted or top-dose-only effect, or another doubt; inactive = no such curve, though single readings can be large; an effect the other way counts as inactive or inconclusive.

SMILES	KB-3-1 cytotox	KB-V1 MDR tox	SW480 rerep	MCF10A rerep	IL1B secr inh
CCOc1cc2[nH]c(=O)n(CCCCC(=O)N3CCN(c4ccccc4OC)CC3)c(=O)c2cc1OCC	i	i	.	.	.
Cc1ccc(-c2nnn(CC(=O)N(Cc3ccccc3)C(C(=O)NC3CCCC3)c3ccncc3)n2)o1 (centres undefined)	i	20.6µM*	-0.4%	?	0.0
CCCCCOC(=O)NC1CCS(=O)(=O)C1 (centres undefined)	i	?	-40.9%	-15.4%	14.9
COc1ccc(CNC(=O)C2CCCN(C(=O)c3cnn(-c4ccc(F)cc4)c3-n3cccc3)C2)cc1 (centres undefined)	?	13µM*	.	.	.
CC(=O)c1ccc(OCc2nnn(CC(=O)O)c2-c2ccccc2)cc1	i	i	.	.	-69.5*
CC1Cc2c([nH]c3ccccc23)C(=O)N1 (centres undefined)	i	i	?	4.2%	0.3
CC1(C)Cc2ccccc2-c2nnc(SCC(=O)N3CCc4ccccc43)n21	i	4.11µM*	6.8%	0.9%	4.8
CCOC(=O)c1c(-c2ccc(C)s2)csc1NC(=O)c1cccs1	i	i	-14.7%	10.5%	1.6
O=C(NCC1CCCO1)C(=O)NCC(c1ccco1)N1CCN(c2ccc(F)cc2)CC1 (centres undefined)	i	8.2µM*	-60.9%	0.3%	3.0
Cc1ccccc1OCc1nnc(SCc2cc(=O)c3ccc(C)c(C)c3[nH]2)n1C	i	i	.	.	.
Cc1cccc(NC(=O)CC2C(=O)NC3CCCCC3N2C(=O)c2ccccc2Cl)c1 (centres undefined)	i	i	-7.5%	0.7%	-6.6
Cc1ccc(CNC(=O)CN(c2ccc(C(C)C)cc2)S(=O)(=O)c2c(C)n[nH]c2C)cc1	i	i	.	.	.
CCN(CC)C(=O)[C@H]1C[C@H](CC(=O)NCc2cccc(C(F)(F)F)c2)C(=O)N2CCc3c([nH]c4cc(-c5ccco5)ccc34)[C@]12C	14.6µM*	?	13.1%[9.22 µM]	?	-58.0*
C[C@@H]1O[C@H](C2CCCC2)Cc2[nH]c(=S)[nH]c(=O)c21	16.4µM*	?	.	.	37.5
CC(=O)c1cccc(NC(=O)N2CCC(NC(=O)c3ccco3)CC2)c1	i	?	-5.6%	1.4%	-19.1
COc1ccc(-n2nnc3c(SCC(=O)N4CCCc5ccccc54)ncnc32)cc1	i	i	11.6µM*	-2.7%	-9.5
O=C(NC1=NCCS1)c1ccc(Cl)c(S(=O)(=O)N2CCc3ccccc32)c1	?	13µM*	-10.7%	?	0.0
Clc1ccc2c(c1)C1OCCC1C(c1ccco1)N2 (centres undefined)	?	?	13.5%	?	-74.0*
Cc1sc(NC(=O)c2cccs2)c(C(N)=O)c1C	i	i	-5.5%	18.7%	-58.7*
CCCOc1ccccc1/C=C1/C(=O)ON=C1C	i	?	-2.6%	2.0%	-52.0*
O=C(COc1ccccc1)NCC(c1ccco1)N1CCN(c2ccc(F)cc2)CC1 (centres undefined)	i	i	?	-0.7%	-53.7*
CC1(C(=O)NCc2ccccc2Br)CCN1Cc1ccc2ccccc2c1 (centres undefined)	i	i	.	.	-7.4
O=C1C(Cc2cccc([N+](=O)[O-])c2)SC(=Nc2ccccc2)N1c1ccccc1 (centres undefined)	i	20.6µM*	21.5%	?	16.7
COc1ccc(C(=O)N/C(=C\c2cn(S(=O)(=O)N(C)C)c3ccccc23)C(=O)N2CCOCC2)cc1	i	i	-4.2%	0.7%	-14.2
Cc1cccc(Oc2sc(C(=O)c3ccccc3)c(N)c2C#N)c1C	i	i	3.7%	?	-61.5*
SMILES	KB-3-1 cytotox	KB-V1 MDR tox	SW480 rerep	MCF10A rerep	IL1B secr inh
CC1(C(=O)NCc2ccc(Cl)cc2)CCN1C(=O)Cc1ccc(Cl)cc1Cl (centres undefined)	i	i	.	.	-21.3
COc1ccc(C(=O)Nc2cccc(C(=O)N3CCCC3)c2)cc1	i	20.6µM*	-8.8%	-5.1%	15.2
Cc1ccc(NC(=O)c2cc(Cl)ccc2[N+](=O)[O-])cc1C	i	i	-0.4%	0.5%	-99.5*
O=c1c(S(=O)(=O)c2ccc(Cl)cc2)cn(Cc2ccccc2)c2ccc(F)cc12	i	4.11µM*	-3.5%	3.0%	-1.5
O=C(NCCN1CCN(C(=O)c2ccc([N+](=O)[O-])cc2)CC1)C(=O)Nc1ccc(F)cc1	.	.	2.5%	?	-1.3
CN(C)S(=O)(=O)c1cccc(-c2nnc3n2CCCCC3)c1	i	i	-5.9%	12.9%	39.9
CC(NS(=O)(=O)OCC(Cl)(Cl)Cl)c1ccc(Br)cc1 (centres undefined)	i	i	-1.4%	15.3%	21.2
CCN(CC)c1ccc(/C=C(\C#N)C(N)=O)cc1	i	i	1.0%	-0.2%	-10.6
CCN(CC)CCNC(=O)c1ccc(Sc2ccc(C)cc2)c(NC(C)=O)c1	i	i	-6.7%	19.3%	0.0
CCC(C)C(NC(=O)C1CCC(C)CC1)C(=O)NCc1ccccn1 (centres undefined)	i	i	-11.9%	0.6%	21.9
COc1ccc(NC(=O)c2cc(S(=O)(=O)N(Cc3ccccc3)c3ccccc3)ccc2Cl)cn1	i	i	1.3%	0.6%	-22.9
COC(=O)c1ccc2c(=O)n(CCN3CCOCC3)c(SCC(=O)C(C)(C)C)nc2c1	i	10.3µM*	1.4%	-0.1%	18.1
COc1ccc(/C=C/C(=O)NC(=S)NNC(=O)c2c(-c3ccccc3)noc2C)cc1	?	7.31µM*	5.6%	-5.9%	9.4
CC(=O)Nc1ccc(SCC(=O)N(C)C2CCS(=O)(=O)C2)cc1 (centres undefined)	i	i	-6.2%[1.84 µM]	5.6%	-10.3
COc1cc2c(cc1O)C(CSC)Cc1cc3c(cc1N(C)CC2)OCO3 (centres undefined)	?	?	.	.	-4.5
COc1cc(Br)cc(/C=C/c2ccc3cccc(O)c3n2)c1O	?	i	33.6%	16.4µM*	-6.2
CC(=O)c1c(C)n([O-])c2cc(F)c(F)cc2[n+]1=O	16.4µM*	?	?	?	-99.8*
COc1ccc(N(C)S(=O)(=O)c2cccc(C(=O)OCC(=O)Nc3cc(C)ccc3OC)c2)cc1	i	i	.	.	-22.7
COc1cc([N+](=O)[O-])ccc1NC(=O)NCC1CCN(Cc2ccc(Cl)cc2)CC1	?	i	?	9.4%	-79.4*
COC(=O)c1ccccc1NC(=O)NCc1ccccc1	i	i	3.2%	5.2%	-2.5
Cc1cc(C(=O)CN2C(=O)NC3(CCCCC3C)C2=O)c(C)n1Cc1cccs1 (centres undefined)	i	23.1µM*	0.9%	15.0%	-6.3
Cc1ccc(NC(=O)NCc2nc3ccccc3n2C)cc1	i	i	20.6µM*	?	19.4
NC(=O)Cn1ccc(O)c(Cc2ccc(Cl)cc2Cl)c1=O	i	i	8.2%	-0.8%	-9.0
Cc1ccc2c(CC(=O)N3CCN(c4cccc(Cl)c4)CC3)coc2c1C	i	i	.	.	.
Cc1ccc2cc(CCNS(=O)(=O)c3ccc(F)cc3)c(=O)[nH]c2c1C	i	i	1.4%	-6.3%	29.0
COc1ccc(C(=O)N2CCN(Cc3ccccc3)CC2)cc1[N+](=O)[O-]	i	i	-6.3%	0.0%	-5.9
